This note sets out measurements from PMC7862700, “An all-to-all approach to the identification of sequence-specific readers for epigenetic DNA modifications on cytosine”.

Common to all, as to test: DAPPL (digital affinity profiling via proximity ligation, sequencing); 10 mM Tris-HCl pH 7.5, 50 mM NaCl, 1 mM DTT, 4% glycerol, room temperature, 30 min; GST-TFs on glutathione beads, 16-mer random dsDNA library, 0.1% formaldehyde crosslink after washing; high values mean tight binding
The target in one assay is T1, FEV (Homo sapiens, UniProt Q99581 1-238).
T1 sequence: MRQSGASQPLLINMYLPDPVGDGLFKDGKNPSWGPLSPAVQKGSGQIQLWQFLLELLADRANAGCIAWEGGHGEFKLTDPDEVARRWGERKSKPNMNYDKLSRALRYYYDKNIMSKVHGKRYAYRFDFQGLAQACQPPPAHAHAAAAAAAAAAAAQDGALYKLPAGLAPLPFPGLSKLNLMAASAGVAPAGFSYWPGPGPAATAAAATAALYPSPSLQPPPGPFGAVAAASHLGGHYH
As to conditions: protein: recombinant; tags: N-terminal GST; dsDNA, one strand shown. The gist of the method:
(§1)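 Human transcription factors were made in yeast as GST fusions, captured on glutathione beads and barcoded with DNA. With a tag-only sample included, the pool was incubated with 200 nmole of a random double-stranded 16-mer DNA library in Tris/NaCl/DTT/glycerol buffer at room temperature for 30 min, then crosslinked with 0.1% formaldehyde after washing, ligated by proximity, amplified and sequenced. For binding signal, each hexamer's read frequency for a factor is divided by its frequency for the tag-only sample.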

The target in another assay is ETV5 (Homo sapiens, UniProt P41161 1-510). The settings on record: protein: recombinant; tags: N-terminal GST; dsDNA, one strand shown. The gist of the method: as §1
Sequence of ETV5 (P41161 whole entry): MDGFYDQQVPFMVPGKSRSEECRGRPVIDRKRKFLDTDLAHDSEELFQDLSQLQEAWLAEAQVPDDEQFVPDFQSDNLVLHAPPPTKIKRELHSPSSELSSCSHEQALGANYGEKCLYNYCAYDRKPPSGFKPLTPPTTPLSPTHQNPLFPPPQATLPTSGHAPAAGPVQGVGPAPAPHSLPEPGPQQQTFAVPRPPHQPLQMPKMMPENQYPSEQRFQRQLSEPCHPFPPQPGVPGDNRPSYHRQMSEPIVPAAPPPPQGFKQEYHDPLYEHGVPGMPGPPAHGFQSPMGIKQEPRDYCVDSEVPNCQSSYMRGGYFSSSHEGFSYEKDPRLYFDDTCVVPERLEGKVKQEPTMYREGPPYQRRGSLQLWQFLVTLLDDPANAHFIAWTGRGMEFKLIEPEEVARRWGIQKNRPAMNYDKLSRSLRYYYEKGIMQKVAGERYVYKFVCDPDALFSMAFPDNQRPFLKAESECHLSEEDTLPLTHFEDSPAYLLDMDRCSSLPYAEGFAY
The target in another assay is HSF1 (Homo sapiens, UniProt Q00613 1-529). The settings on record: protein: recombinant; tags: N-terminal GST; chain copies: 3; dsDNA, one strand shown. The gist of the method: as §1
Sequence of HSF1 (Q00613 whole entry): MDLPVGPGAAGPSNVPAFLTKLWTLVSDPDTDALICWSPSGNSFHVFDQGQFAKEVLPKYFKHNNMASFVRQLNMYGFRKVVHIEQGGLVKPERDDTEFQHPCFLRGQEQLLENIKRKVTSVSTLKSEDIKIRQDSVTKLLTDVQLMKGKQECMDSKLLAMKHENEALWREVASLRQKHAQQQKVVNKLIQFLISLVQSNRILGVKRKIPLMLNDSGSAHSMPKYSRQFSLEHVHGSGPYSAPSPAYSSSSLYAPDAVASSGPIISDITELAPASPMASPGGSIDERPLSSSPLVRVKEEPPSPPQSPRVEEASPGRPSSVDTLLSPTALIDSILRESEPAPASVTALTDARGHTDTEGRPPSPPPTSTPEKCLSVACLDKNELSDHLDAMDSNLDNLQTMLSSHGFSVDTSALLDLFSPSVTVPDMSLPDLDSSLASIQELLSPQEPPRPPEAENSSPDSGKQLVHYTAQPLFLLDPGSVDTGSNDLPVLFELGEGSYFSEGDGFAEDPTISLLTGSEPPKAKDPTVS
For a further assay, the target named is T2, SPIC (Homo sapiens, UniProt Q8N5J4 1-248).
T2 sequence: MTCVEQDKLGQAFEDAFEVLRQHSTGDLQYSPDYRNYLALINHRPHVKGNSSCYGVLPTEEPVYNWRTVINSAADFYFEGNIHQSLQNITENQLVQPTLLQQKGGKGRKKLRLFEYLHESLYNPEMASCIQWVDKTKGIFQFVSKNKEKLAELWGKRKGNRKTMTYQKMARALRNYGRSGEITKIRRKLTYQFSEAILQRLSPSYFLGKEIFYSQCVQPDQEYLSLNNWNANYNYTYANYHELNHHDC
The settings on record: protein: recombinant; tags: N-terminal GST; dsDNA, one strand shown. The gist of the method: as §1

The next assay has as its target ELF4 (Homo sapiens, UniProt Q99607 1-663). The settings on record: protein: recombinant; tags: N-terminal GST; dsDNA, one strand shown. Summed up:
as §1

In another assay the target is T3, ELK4 (Homo sapiens, UniProt P28324-2 1-405).
T3 sequence: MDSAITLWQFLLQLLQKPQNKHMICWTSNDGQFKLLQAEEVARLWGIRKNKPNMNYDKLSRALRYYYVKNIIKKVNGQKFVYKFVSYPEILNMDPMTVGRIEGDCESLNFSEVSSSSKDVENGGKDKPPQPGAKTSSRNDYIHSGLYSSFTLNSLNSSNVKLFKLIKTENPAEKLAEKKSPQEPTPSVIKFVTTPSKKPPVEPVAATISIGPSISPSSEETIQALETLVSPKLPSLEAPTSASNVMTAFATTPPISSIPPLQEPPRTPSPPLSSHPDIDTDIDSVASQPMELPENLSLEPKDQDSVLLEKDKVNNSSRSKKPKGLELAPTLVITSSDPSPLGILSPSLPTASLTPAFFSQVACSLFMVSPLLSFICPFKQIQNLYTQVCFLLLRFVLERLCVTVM
As to conditions: protein: recombinant; tags: N-terminal GST; dsDNA, one strand shown. Summed up:
as §1

A further assay deals with T4, ETV2 (Homo sapiens, UniProt O00321 1-342).
T4 sequence: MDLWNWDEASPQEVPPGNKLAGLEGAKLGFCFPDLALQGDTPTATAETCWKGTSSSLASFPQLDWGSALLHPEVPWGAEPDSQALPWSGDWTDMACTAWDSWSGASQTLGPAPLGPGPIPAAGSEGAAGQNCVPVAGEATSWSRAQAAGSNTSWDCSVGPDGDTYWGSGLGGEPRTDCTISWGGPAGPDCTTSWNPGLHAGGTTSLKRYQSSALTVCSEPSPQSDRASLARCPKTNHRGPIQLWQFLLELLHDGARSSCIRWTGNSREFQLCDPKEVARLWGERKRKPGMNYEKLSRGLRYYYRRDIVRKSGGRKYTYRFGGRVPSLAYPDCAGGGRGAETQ
The settings on record: protein: recombinant; tags: N-terminal GST; dsDNA, one strand shown. The gist of the method: as §1

Another assay concerns the target T5, ELF3 (Homo sapiens, UniProt P78545 1-371).
T5 sequence: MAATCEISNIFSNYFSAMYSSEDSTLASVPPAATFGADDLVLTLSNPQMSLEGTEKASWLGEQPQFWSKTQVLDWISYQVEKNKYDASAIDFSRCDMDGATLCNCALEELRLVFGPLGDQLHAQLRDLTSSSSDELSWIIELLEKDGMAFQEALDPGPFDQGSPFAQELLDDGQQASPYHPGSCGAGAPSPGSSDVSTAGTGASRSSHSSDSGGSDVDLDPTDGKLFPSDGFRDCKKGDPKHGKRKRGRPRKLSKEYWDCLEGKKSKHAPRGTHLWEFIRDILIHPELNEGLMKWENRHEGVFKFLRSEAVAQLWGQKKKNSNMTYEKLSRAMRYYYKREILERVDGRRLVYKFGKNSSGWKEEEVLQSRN
The settings on record: protein: recombinant; tags: N-terminal GST; dsDNA, one strand shown. The gist of the method: as §1

The next assay deals with CRX (Homo sapiens, UniProt O43186 1-299). As to conditions: protein: recombinant; tags: N-terminal GST; dsDNA, one strand shown. The gist of the method:
as §1

In a further assay the target is ETV1 (Homo sapiens, UniProt P50549 1-477). The settings on record: protein: recombinant; tags: N-terminal GST; dsDNA, one strand shown. The gist of the method: as §1
Sequence of ETV1 (P50549 whole entry): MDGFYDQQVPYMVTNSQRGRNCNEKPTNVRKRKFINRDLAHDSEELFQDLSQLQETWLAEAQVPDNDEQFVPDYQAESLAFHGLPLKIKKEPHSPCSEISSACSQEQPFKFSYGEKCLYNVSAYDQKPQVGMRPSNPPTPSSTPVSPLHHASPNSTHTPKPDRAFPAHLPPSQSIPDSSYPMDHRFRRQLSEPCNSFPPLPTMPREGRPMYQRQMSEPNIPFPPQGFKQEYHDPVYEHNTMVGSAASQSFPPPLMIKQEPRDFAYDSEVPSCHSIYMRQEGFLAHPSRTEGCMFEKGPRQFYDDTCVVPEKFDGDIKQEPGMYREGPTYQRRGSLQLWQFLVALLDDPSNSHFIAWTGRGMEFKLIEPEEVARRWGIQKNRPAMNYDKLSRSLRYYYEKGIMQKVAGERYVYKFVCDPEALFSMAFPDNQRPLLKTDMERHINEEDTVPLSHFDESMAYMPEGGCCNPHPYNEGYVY

Sequence of CRX (O43186 whole entry): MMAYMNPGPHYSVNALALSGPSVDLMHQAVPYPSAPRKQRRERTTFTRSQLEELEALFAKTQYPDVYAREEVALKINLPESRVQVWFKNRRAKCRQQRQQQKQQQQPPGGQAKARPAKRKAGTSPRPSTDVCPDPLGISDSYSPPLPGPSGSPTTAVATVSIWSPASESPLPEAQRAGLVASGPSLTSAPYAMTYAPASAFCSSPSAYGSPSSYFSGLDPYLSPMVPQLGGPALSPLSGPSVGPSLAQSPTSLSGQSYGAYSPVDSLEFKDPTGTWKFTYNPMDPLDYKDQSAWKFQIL
Sequence of ELF4 (Q99607 whole entry): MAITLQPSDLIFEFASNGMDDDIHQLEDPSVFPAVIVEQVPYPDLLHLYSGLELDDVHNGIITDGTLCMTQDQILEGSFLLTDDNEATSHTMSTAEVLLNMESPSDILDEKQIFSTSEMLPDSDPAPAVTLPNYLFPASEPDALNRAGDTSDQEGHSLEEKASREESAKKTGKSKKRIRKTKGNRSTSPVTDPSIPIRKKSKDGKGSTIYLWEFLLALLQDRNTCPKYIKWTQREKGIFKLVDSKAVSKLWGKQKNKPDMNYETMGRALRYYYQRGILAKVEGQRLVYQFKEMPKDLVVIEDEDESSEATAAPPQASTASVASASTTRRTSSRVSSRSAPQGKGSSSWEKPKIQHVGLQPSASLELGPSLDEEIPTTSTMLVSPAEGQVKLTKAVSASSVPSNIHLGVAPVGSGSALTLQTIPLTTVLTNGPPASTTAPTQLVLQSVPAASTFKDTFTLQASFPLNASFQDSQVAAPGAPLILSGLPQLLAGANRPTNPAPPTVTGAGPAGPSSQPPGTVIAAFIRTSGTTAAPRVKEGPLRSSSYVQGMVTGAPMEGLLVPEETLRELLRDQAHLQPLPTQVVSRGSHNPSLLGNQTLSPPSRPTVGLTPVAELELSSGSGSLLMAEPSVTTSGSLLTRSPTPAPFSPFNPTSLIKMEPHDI

On to TACGCA, for which the binding signal with FEV was 1.16 fold enrichment (6-mer frequency, TF over GST control); in the assay with ETV5, 1.21 fold enrichment (6-mer frequency, TF over GST control); in the assay with HSF1 it was 1.06 fold enrichment (6-mer frequency, TF over GST control); with SPIC, 1.16 fold enrichment (6-mer frequency, TF over GST control); with ELF4, 1.23 fold enrichment (6-mer frequency, TF over GST control); with ELK4 it was 1.12 fold enrichment (6-mer frequency, TF over GST control). The binding signal is 1.15 fold enrichment (6-mer frequency, TF over GST control) in the assay with ETV2; 1.19 fold enrichment (6-mer frequency, TF over GST control) with ELF3; 1.21 fold enrichment (6-mer frequency, TF over GST control) with CRX; 1.25 fold enrichment (6-mer frequency, TF over GST control) with ETV1.

Turning to ACTTGG, the binding signal with FEV is 1.17 fold enrichment (6-mer frequency, TF over GST control); in the assay with ETV5 it was 1.21 fold enrichment (6-mer frequency, TF over GST control); with HSF1, 1.09 fold enrichment (6-mer frequency, TF over GST control); with SPIC, 1.27 fold enrichment (6-mer frequency, TF over GST control); in the assay with ELF4 it was 1.31 fold enrichment (6-mer frequency, TF over GST control); with ELK4 it was 1.28 fold enrichment (6-mer frequency, TF over GST control). Further, the binding signal was 1.15 fold enrichment (6-mer frequency, TF over GST control) in the assay with ETV2; 1.36 fold enrichment (6-mer frequency, TF over GST control) with ELF3; 1.1 fold enrichment (6-mer frequency, TF over GST control) with CRX; 1.25 fold enrichment (6-mer frequency, TF over GST control) with ETV1.

GATTTC: the binding signal with FEV was 2.86 fold enrichment (6-mer frequency, TF over GST control); with ETV5, 1.92 fold enrichment (6-mer frequency, TF over GST control); with HSF1 it was 1.56 fold enrichment (6-mer frequency, TF over GST control); with SPIC, 1.65 fold enrichment (6-mer frequency, TF over GST control); in the assay with ELF4, 1.7 fold enrichment (6-mer frequency, TF over GST control); with ELK4, 1.64 fold enrichment (6-mer frequency, TF over GST control). Also, the binding signal is 1.64 fold enrichment (6-mer frequency, TF over GST control) in the assay with ETV2; 1.62 fold enrichment (6-mer frequency, TF over GST control) with ELF3; 1.52 fold enrichment (6-mer frequency, TF over GST control) in the assay with CRX; 1.79 fold enrichment (6-mer frequency, TF over GST control) with ETV1.

With ATCCAC, the binding signal with FEV is 1.14 fold enrichment (6-mer frequency, TF over GST control); with ETV5 it was 1.18 fold enrichment (6-mer frequency, TF over GST control); with HSF1, 1.36 fold enrichment (6-mer frequency, TF over GST control); in the assay with SPIC, 1.24 fold enrichment (6-mer frequency, TF over GST control); with ELF4, 1.22 fold enrichment (6-mer frequency, TF over GST control); with ELK4 it was 1.32 fold enrichment (6-mer frequency, TF over GST control). The binding signal is 1.23 fold enrichment (6-mer frequency, TF over GST control) with ETV2; 1.14 fold enrichment (6-mer frequency, TF over GST control) with ELF3; 1.48 fold enrichment (6-mer frequency, TF over GST control) in the assay with CRX; 1.2 fold enrichment (6-mer frequency, TF over GST control) in the assay with ETV1.

For the sequence TATTGC, the binding signal is 1.33 fold enrichment (6-mer frequency, TF over GST control) with FEV; 1.34 fold enrichment (6-mer frequency, TF over GST control) with ETV5; 1.21 fold enrichment (6-mer frequency, TF over GST control) with HSF1; 1.5 fold enrichment (6-mer frequency, TF over GST control) in the assay with SPIC; 1.41 fold enrichment (6-mer frequency, TF over GST control) with ELF4; 1.29 fold enrichment (6-mer frequency, TF over GST control) in the assay with ELK4. Moreover, the binding signal with ETV2 is 1.22 fold enrichment (6-mer frequency, TF over GST control); with ELF3, 1.2 fold enrichment (6-mer frequency, TF over GST control); with CRX, 1.47 fold enrichment (6-mer frequency, TF over GST control); with ETV1, 1.45 fold enrichment (6-mer frequency, TF over GST control).

Take GAATCC: the binding signal is 1.13 fold enrichment (6-mer frequency, TF over GST control) with FEV; 1.17 fold enrichment (6-mer frequency, TF over GST control) with ETV5; 1.21 fold enrichment (6-mer frequency, TF over GST control) with HSF1; 1.1 fold enrichment (6-mer frequency, TF over GST control) with SPIC; 1.12 fold enrichment (6-mer frequency, TF over GST control) with ELF4; 1.19 fold enrichment (6-mer frequency, TF over GST control) with ELK4. The binding signal with ETV2 is 1.09 fold enrichment (6-mer frequency, TF over GST control); with ELF3 it was 1.02 fold enrichment (6-mer frequency, TF over GST control); with CRX it was 1.19 fold enrichment (6-mer frequency, TF over GST control); with ETV1, 1.13 fold enrichment (6-mer frequency, TF over GST control).

With CTTTAC, the binding signal with FEV is 1.31 fold enrichment (6-mer frequency, TF over GST control); in the assay with ETV5, 1.3 fold enrichment (6-mer frequency, TF over GST control); with HSF1 it was 1.37 fold enrichment (6-mer frequency, TF over GST control); with SPIC it was 1.4 fold enrichment (6-mer frequency, TF over GST control); with ELF4 it was 1.45 fold enrichment (6-mer frequency, TF over GST control); with ELK4 it was 1.44 fold enrichment (6-mer frequency, TF over GST control). Besides, the binding signal with ETV2 is 1.41 fold enrichment (6-mer frequency, TF over GST control); with ELF3, 1.44 fold enrichment (6-mer frequency, TF over GST control); with CRX it was 1.51 fold enrichment (6-mer frequency, TF over GST control); with ETV1 it was 1.3 fold enrichment (6-mer frequency, TF over GST control).

For the sequence ATGGAA, the binding signal with FEV was 1.16 fold enrichment (6-mer frequency, TF over GST control); with ETV5 it was 1.16 fold enrichment (6-mer frequency, TF over GST control); with HSF1, 1.86 fold enrichment (6-mer frequency, TF over GST control); with SPIC, 1.22 fold enrichment (6-mer frequency, TF over GST control); with ELF4, 1.19 fold enrichment (6-mer frequency, TF over GST control); in the assay with ELK4, 1.13 fold enrichment (6-mer frequency, TF over GST control). Further, the binding signal with ETV2 is 1.26 fold enrichment (6-mer frequency, TF over GST control); with ELF3, 1.16 fold enrichment (6-mer frequency, TF over GST control); with CRX, 1.22 fold enrichment (6-mer frequency, TF over GST control); with ETV1, 1.24 fold enrichment (6-mer frequency, TF over GST control).
